Screens from PubChem.
Most compounds without a hit are left out; they make up all but 1.1% or so of the library.
LRH-1 inv ag: NR5A2 inverse agonism in reporter assay | inhibition, % at 3.6 µM | hit rate 0.13% among 360,000 | O00482 | HEK293T StAR-luciferase reporter, LRH-1 transfected, 24 h;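 active means inhibition above the mean inhibition of all tested compounds plus 3 SD, cut at about 73% in these data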;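 further: 0% = DMSO wells and 100% = reporter-only cells lacking LRH-1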
Target sequence (O00482 whole entry, looked up): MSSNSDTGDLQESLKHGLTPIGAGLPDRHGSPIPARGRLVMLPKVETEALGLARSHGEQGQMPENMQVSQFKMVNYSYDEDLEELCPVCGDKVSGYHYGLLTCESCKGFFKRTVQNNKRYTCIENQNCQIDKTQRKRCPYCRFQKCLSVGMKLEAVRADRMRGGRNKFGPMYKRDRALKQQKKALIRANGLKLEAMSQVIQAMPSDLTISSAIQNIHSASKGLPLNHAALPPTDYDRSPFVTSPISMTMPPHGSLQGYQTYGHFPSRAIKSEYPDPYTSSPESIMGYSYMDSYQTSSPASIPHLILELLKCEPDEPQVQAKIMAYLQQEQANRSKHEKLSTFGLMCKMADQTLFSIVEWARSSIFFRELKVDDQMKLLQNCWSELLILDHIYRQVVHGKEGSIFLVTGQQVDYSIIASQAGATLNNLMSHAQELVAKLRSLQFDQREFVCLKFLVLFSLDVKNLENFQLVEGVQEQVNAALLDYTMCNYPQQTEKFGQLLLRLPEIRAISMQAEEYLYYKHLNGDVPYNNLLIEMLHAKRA
SRC2 inh: human SRC2 (NCOA2) inhibition. Q15596. HEK293 GAL4-SRC2 luciferase reporter, luminescence. inhibition, % at 9 µM. hit rate 0.17% among 370,000;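 active means inhibition above the mean inhibition of all tested compounds plus 3 SD, set per campaign, cut at about 52% in these data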;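 further: 0% = DMSO treated cells and 100% = cells given Gossypol at 36 µM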
NR2F2 inh: blocks human COUP-TFII nuclear receptor; HEK293T NGFI-A luciferase reporter, luminescence; hit rate 0.7% among 370,000; inhibition, % at 8.6 µM; P24468;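 active means inhibition above a per-plate cutoff, mean inhibition of test wells between control levels plus 3 SD, cut at about 38% in these data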;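 further: cells cotransfected with COUP-TFII expression vector driving the NGFI-A reporter; 0% = median of COUP-TF2 test wells and 100% = reporter-only cells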
SRC3 inh: human NCOA3 inhibition; Q9Y6Q9; HEK293 GAL4-SRC3 luciferase reporter, luminescence; inhibition, % at 3.6 µM; hit rate 0.17% among 360,000;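 active means inhibition above a per-campaign cutoff, the mean of all compounds plus 3 SD, cut at about 60% in these data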;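 further: 0% = DMSO-treated cells and 100% = gossypol-treated cells at 36 µM; higher means less SRC3-driven luciferase light from the GAL4 reporter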
NCOA1 inh: inhibits human SRC1 coactivator; inhibition, % at 3.6 µM; Q15788; hit rate 0.12% among 360,000; HEK293 GAL4-SRC1 luciferase reporter, luminescence;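 active means inhibition above the campaign mean plus 3 SD, with each screening campaign given its own cutoff, cut at about 60% in these data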;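 further: 0% = DMSO treated cells and 100% = gossypol at 36 µM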
GalR3 antagonist: blocks the human galanin receptor 3; O60755; AID 651719; inhibition, % at 3 µM; hit rate 0.44% among 360,000; HEK293 GalR3-CNG cAMP membrane potential fluorescence; galR3 body fused to GalR1 C-terminus;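 active means inhibition above the screen-wide average plus 3 SD, cut at about 13% in these data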;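 further: forskolin and galanin both at EC90 stimulate the cells; cAMP rise reported by CNG channel membrane potential dye signal; 0% = forskolin plus galanin with DMSO and 100% = forskolin alone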
VP16 Luc counter: inhibits VP16 reporter, flagging COUP-TFII antagonist hits. shares compounds with NR2F2 inh. HEK293 Gal4-VP16 luciferase reporter, luminescence. inhibition, % at 8.5 µM. hit rate 25% among 2,500; in the data active means inhibition above about 13%
NR2F2 inh conf: confirmation of human COUP-TFII (NR2F2) inhibitors. shares compounds with NR2F2 inh. HEK293 NGFI-A luciferase reporter, luminescence. inhibition, % at 8.5 µM. hit rate 45% among 2,500;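 active means mean inhibition over three repeats above a set limit taken from the earlier primary screen, cut at about 38% in these data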;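 further: 100% = cells given the luciferase reporter alone without the COUP-TF2 vector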
Numbers without * were called inactive; nt = no result shown.

SMILES	LRH-1 inv ag	SRC2 inh	NR2F2 inh	SRC3 inh	NCOA1 inh	GalR3 antagonist	VP16 Luc counter	NR2F2 inh conf
Cc1cc(NC(=O)CS(=O)(=O)c2cn(Cc3cccc(Br)c3)c3ccccc23)no1	-8	4	47*	6	-1	0	-4	0
Cc1ccc(NCSc2ccc(Cl)cc2)cc1	-98	-36	-17	-68	-57	-4	nt	nt
Cc1cc(/C=C2\Sc3ccccc3N2C)cc(C)[n+]1CC1CCCO1 (stereo not drawn)	62	-1	49*	48	43	-5	12	62*
C[C@H]1COc2cc(Br)ccc2S(=O)(=O)N1Cc1cn(Cc2ccc(C(F)(F)F)cc2)nn1	nt	21	0	nt	nt	nt	nt	nt
CC(=O)N1CCCc2cc(S(=O)(=O)N3CCCC(C(=O)N4CCN(c5cc(C)ccc5C)CC4)C3)ccc21 (stereo not drawn)	0	17	34	22	21	-3	nt	nt
COc1ccc(C2CC(=O)c3c(C)nc(N4CCN(Cc5ccccc5)CC4)nc3C2)cc1OC (stereo not drawn)	15	22	62*	14	-4	-5	8	39*
Cc1nc2ccccc2c2oc(C(=O)N3CCN(C4CCCCC4)CC3)cc12	-41	-1	42*	2	-7	0	-7	11
COc1ccc(COC(=O)C2=C(C)NC(=O)NC2c2ccc(O)c(OC)c2)cc1 (stereo not drawn)	-5	-10	5	3	1	8	nt	nt
COc1cc(C(C)=O)ccc1OCC(=O)Nc1ccc(S(=O)(=O)N2CCCCC2)cc1	0	-21	-1	6	7	0	nt	nt
C=C(C)COc1ccc(-c2[nH]ncc2-c2ccc(OC)cc2)c(O)c1	9	27	30	33	17	-6	nt	nt
COC(=O)c1cc(O)cc(OC)c1C(=O)c1c(O)cc(C)cc1O	-4	-33	0	12	-10	-7	nt	nt
CC1Cc2cc(-c3csc(NC(=O)Cc4cccs4)n3)ccc2N1S(C)(=O)=O (stereo not drawn)	62	11	81*	64*	53	10	-2	85*
COc1ccc(CCC(=O)N2c3ccccc3N=C(c3ccc(C(F)(F)F)cc3)C2C(=O)NC2CCCC2)cc1 (stereo not drawn)	-17	-41	-27	nt	nt	-9	nt	nt
O[C@H](COc1ccc(F)cc1)CN1CCC(C(O)(c2ccccc2)c2ccccc2)CC1	nt	6	-14	nt	nt	nt	nt	nt
CCN(CC)C(=O)C1CCCN(C(=O)c2cc(COc3ccc4ncccc4c3)on2)C1 (stereo not drawn)	21	12	27	6	19	-2	nt	nt
C=C(C)CC1(NC(C)c2ccccc2)CCCCC1 (stereo not drawn)	3	-8	41*	9	-12	-4	-11	-3
CC(=O)c1c(C)[nH]c(C(=O)OCC(=O)Nc2ccc(Cl)c(S(=O)(=O)N(C)C)c2)c1C	19	14	45*	19	10	-7	-3	14
CC(=O)c1c(N2CCCC2)nc(=S)n(-c2ccccc2)c1C	8	-19	-7	7	-8	2	nt	nt
CC(=O)C(C(C)=O)c1c(Cl)c(O)c(O)c2c(C(=O)c3ccccc3)coc12	54	30	68*	7	10	-4	14*	60*
CCCC(=O)N1CCOCC1c1cc(C(=O)Nc2ccccc2)no1 (stereo not drawn)	14	-7	10	-19	1	-5	nt	nt
CCOC(=O)[C@@]12CCCC=C1N(CCc1ccc(Cl)cc1)C(=O)[C@H]2CC(=O)N1CCSCC1	nt	21	17	nt	nt	nt	nt	nt
CN(CC1CCCO1)S(=O)(=O)c1ccc(C(=O)Nc2nc3cc4c(cc3s2)OCO4)cc1 (stereo not drawn)	-2	18	39*	37	41	nt	0	78*
CN1C(=O)c2cc(NS(=O)(=O)c3ccc(F)cc3)ccc2OC[C@H]2O[C@@H](CC(=O)NCC(F)(F)F)CC[C@@H]21	nt	-4	12	nt	nt	nt	nt	nt
CSc1ccccc1CNc1nc(NCC2CC2)nc2ccsc12	37	20	53*	6	2	-6	5	24
Cc1cccc(NC(=O)CN2CCN(C(=O)CNC(=O)c3ccc(-c4ccccc4)cc3)CC2)c1C	-8	-2	55*	-3	16	-6	-8	16
SMILES	LRH-1 inv ag	SRC2 inh	NR2F2 inh	SRC3 inh	NCOA1 inh	GalR3 antagonist	VP16 Luc counter	NR2F2 inh conf
CC(=O)c1c(C)oc2ccc(N(C(C)=O)S(=O)(=O)c3cccc4cccnc34)cc12	23	13	38*	34	25	-5	1	29
O=C1/C(=C/c2cccnc2)CCc2c1[nH]c1ccccc21	-115	6	15	0	10	-2	nt	nt
O=C(O)c1ccc(-c2nn3c(=O)cc(N4CCNCC4)nc3s2)cc1	12	-10	-12	0	-15	2	nt	nt
COc1ccc(S[C@]2(C(=O)N3CCCC3)CC(=O)N[C@@H]2c2ccc(OC)cc2)cc1	nt	6	5	nt	nt	nt	nt	nt
COc1cc(N=C2C(=O)N3c4c(cccc42)C(C)=CC3(C)C)cc(OC)c1	-20	14	-7	0	-15	-1	nt	nt
CCOc1ccc(N=C(NN)c2ccc3ccccc3n2)cc1	16	38	40*	44	43	-2	-41	-14
O=C(C1CCCN(S(=O)(=O)c2cccc3nsnc23)C1)N1CCc2ccccc2C1 (stereo not drawn)	-15	32	41*	-7	-9	1	-6	2
c1ccc(CNc2ncnc3scc(-c4cccs4)c23)nc1	2	4	60*	31	11	-6	-1	31
Cc1ccc(NS(=O)(=O)c2ccc(C(=O)N3CCN(c4ncccn4)CC3)cc2)cc1	34	-1	39*	23	9	-6	-2	14
COc1ccc(C(=O)Nc2cccc(S(=O)(=O)N(C)C)c2)cc1S(=O)(=O)N1CCOCC1	21	7	-7	23	16	-1	nt	nt
O=C1N2Cc3ccccc3C2CS(=O)(=O)N1CCc1ccccc1 (stereo not drawn)	nt	-14	-16	nt	nt	nt	nt	nt
COc1cc(OC)cc(-c2cc3nc(C)c(CCC(=O)NCc4ccccc4)c(C)n3n2)c1	35	77*	58*	30	15	-6	29*	47*
CN(C(=O)c1cccc(NC(=O)Cc2ccc(NC(=O)C3CCCN(C(=O)CCc4ccccc4)C3)cc2)c1)C1CCC1 (stereo not drawn)	17	25	48*	14	1	-3	4	27
Cc1nc2sccn2c1-c1csc(NCc2ccccc2)n1	18	22	38*	17	17	-8	-16	21
COC(=O)[C@]12C[C@H](CC(=O)N3CCCCC3)C(=O)N(Cc3ccccc3)C1=C[C@H](C(C)(C)C)O[C@@H]2C	nt	13	11	nt	nt	-1	nt	nt
COc1cc(C2CC(=O)c3c([nH]c(C(=O)OCCOC(C)C)c3C)C2)cc(OC)c1OC (stereo not drawn)	42	23	76*	28	21	2	0	35
C[C@@H]1COc2cccc(N3CCCCC3)c2S(=O)(=O)N1	nt	6	-15	nt	nt	-5	nt	nt
